This passage reports inhibition results from PubChem BioAssay.

Values without a mark were called inactive. No rule for the calls is given here.

The target in this assay is Pantothenate synthetase (Mycobacterium tuberculosis (strain ATCC 25618 / H37Rv)) (UniProt P9WIL5). In words: Coupled enzyme confirmation of inhibitors against recombinant Mtb PanC (AID 375).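 Also: 0% = full reaction with vehicle and 100% = no enzyme background.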 The settings on record: coupled enzyme assay; at 10 µM, stronger effect = higher value.
Pantothenate synthetase (Mycobacterium tuberculosis (strain ATCC 25618 / H37Rv)), sequence (P9WIL5 whole entry, looked up): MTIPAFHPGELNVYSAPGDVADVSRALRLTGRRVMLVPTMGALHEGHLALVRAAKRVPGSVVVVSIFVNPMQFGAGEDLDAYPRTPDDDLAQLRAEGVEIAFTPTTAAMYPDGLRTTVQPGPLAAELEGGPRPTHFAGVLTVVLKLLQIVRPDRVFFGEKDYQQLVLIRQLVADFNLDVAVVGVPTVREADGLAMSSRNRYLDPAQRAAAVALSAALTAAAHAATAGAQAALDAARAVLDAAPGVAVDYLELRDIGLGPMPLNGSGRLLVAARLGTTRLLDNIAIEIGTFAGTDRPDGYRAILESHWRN
For the compound `CC(=O)c1cc(-c2ccc(F)cc2)n(CCC(=O)Nc2cc(C)[nH]n2)c1C`, the inhibition (commonly the share of the control response that was lost under treatment) was 4%.
Turning to `COC(=O)CSC1=NS(=O)(=O)c2ccccc21`, the inhibition is 0%.
For `O=S(=O)(c1ccc(N2CCN(c3ccc(F)cc3)CC2)cc1)N1CCCC1`, the inhibition is 0%.
Under `CC(=O)c1c(C)[nH]c(C(=O)Nc2c(C)n(C)n(-c3ccccc3)c2=O)c1C` stands 7%.
In the case of `O=C(Nc1ccccc1N1CCCCC1)c1ncoc1-c1ccc(F)cc1`, the inhibition was 1%.
Consider `COc1ccc(OC)c(N2Cc3cc(C)c(C)cc3C2)c1`, for which the inhibition is 3%.
Regarding `CCC(C)(NC(=O)c1ccc(=O)[nH]c1)C(=O)NC1CCCC1` (configuration not stated), the inhibition is 0%.
In the case of `Cn1c(=O)n(Cc2ccc(F)cc2)c(=O)c2c1nc1n2CCCN1Cc1ccccc1`, the inhibition was 0%.
As to `CCC(=O)c1ccc(OCC(O)CN2CCN(S(=O)(=O)N3CCCCC3)CC2)cc1` (configuration not stated), the inhibition is 1%.
In the case of `COc1ccc(N2CCN(C(=O)COc3ccc4ccccc4c3)CC2)cc1`, the inhibition is 2%.
The result for `CCOC(=O)C1CCCN(c2c(Nc3ccc(C)c(C)c3)c(=O)c2=O)C1` (configuration not stated) reads 2%; that for `Cc1ccc(C)c(N2CCN(S(=O)(=O)c3ccc4c(c3)OCCO4)CC2)c1`, 4%; that for `COc1cccc(-c2cc(C(=O)Nc3cc(OC)c(OC)c(OC)c3)no2)c1`, 0%.
Take `Cc1nnc(NC(=O)c2ccco2)s1`: the inhibition is 5%.
On to `Cc1cc(C(=O)Nc2ccccc2C#N)n(-c2ccccc2)n1`, for which the inhibition was 0%.
With `Oc1ccc2ccccc2c1CN1CCN(c2ccccc2F)CC1`, the inhibition was 1%.
As for `CC(C)N(C(=O)COC(=O)c1ccc(O)cc1)C(C)C`, the inhibition was 1%.
